These results are taken from PubChem BioAssay.

Values without a mark were called inactive. Unless noted, no rule for the calls is given here.

The first experiment is described as follows: cell viability in Huh7 cells, primary screen, cytotoxicity control for HCV replication inhibitor project, CellTiter-Glo luminescence, basal, 48 h (AID 1143).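 Also: Huh7 hepatoma cells carrying a hepatitis C replication reporter with no stimulus; test concentration not given here.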 The note with it: Huh7 HCV replicon, higher = more signal, called active from +8 up or from −8 down. On the technique in general: Cellular ATP, detected with luciferase, serves as a proxy for viable cell number.
As for `[N-]=[N+]=Nc1ccccc1C[C@@]1(C(N)=O)N=C(c2ccc(OCCCO)cc2)O[C@@H]1c1ccccc1N=[N+]=[N-]`, the z-score is -5.17.

Turning to `O=C(NCc1ccc(F)cc1)[C@H]1C[C@H]2C(=O)NCC(=O)N2[C@H]1c1ccc(O)cc1`, the z-score is -0.764.

Regarding `C=CCNC(=O)[C@@H]1[C@H]2C(=O)O[C@H](c3ccccc3)[C@H](c3ccccc3)N2[C@H](c2ccccc2OCCO)[C@@]12C(=O)Nc1ccc(C#CCCO)cc12`, the z-score is -3.75.

On to `CCOC(=O)C[C@H]1[C@H](OC(=O)Cc2ccc3c(c2)OCO3)[C@@H](NC(=O)C2CCCCC2)c2cc(OCCCO)ccc2N1C(=O)c1ccccc1`, for which the z-score is -0.0136.

Consider `COc1ccc([Si](C)(C)[C@@H]2[C@@H](CCO)O[C@]3(C(=O)N(Cc4ccccc4)c4ccc(N5CCOC5=O)cc43)[C@H]2C)cc1`, for which the z-score is -5.88.

Regarding `C=C(/C(=C/C[C@H](OC(C)=O)c1ccc(CO)o1)c1cnc2ccccc2c1)C(C)C`, the z-score was 0.27.

As for `CCCCCCCCCCC(O)C1C=CC2C(=O)N(c3ccccc3)C(=O)C2N1Nc1ccc(C#N)cc1` (configuration not stated), the z-score was -3.71.

The nature of the next experiment: P. aeruginosa biofilm formation inhibitors, primary screen, PAO1 strain, BacTiter-Glo luminescence, LB-PBS (AID 1144). The settings on record: 12 h, higher = more signal.
Consider `COc1cc2c(cc1O)C(c1cccs1)N(Cc1cc3c(cc1Br)OCO3)CC2` (configuration not stated), for which the z-score was 0.582.

Turning to `CCC#CCN(Cc1ccccc1Br)[C@H](/C=C/C1CC1)[C@@H](O)Cc1ccccc1`, the z-score was -1.23.

As to `COC(=O)[C@@]1(Cc2ccccc2)[C@H]2c3cc(C(=O)N4CCCC4)n(CCc4ccccn4)c3C[C@H]2CN1C(=O)c1ccccc1`, the z-score was 1.09.

Consider `CCCCC(CC)C(O)C1C=CC2C(=O)N(c3ccccc3)C(=O)C2N1Nc1ccccc1F` (configuration not stated), for which the z-score is -0.786.

Consider `[N-]=[N+]=Nc1ccccc1[C@@H]1OC(c2ccc(OCCCO)cc2)=N[C@]1(Cc1ccccc1)C(=O)N1CCCCC1`, for which the z-score is 0.316.

Turning to `CC1CC/C=C\[C@H]2OC34C=CCN(C(C)C)C(=O)[C@H]3N(CCO)C(=O)[C@@H]4C2C(=O)O1` (some centres not stated), the z-score was 0.591.

With `CCOC(=O)C1=C[C@@H](C(C)(C)C)N(S(=O)(=O)c2ccc(C)cc2)[C@H]1c1cccc2ccccc12`, the z-score was 0.873.

Turning to `CC(C)[Si]1(C(C)C)OCc2cc(-c3ccc(-c4ccc(Cl)c(Cl)c4)o3)nc(-c3ccccc3)c21`, the z-score is -0.543.

For the compound `CCCCCCc1nc(Cc2cc(OC)c(OC)c(OC)c2)cc2c1[Si](C(C)C)(C(C)C)OC2`, the z-score is -0.012.

As to `C=CC[C@@H](OC(=O)Nc1ccc(SC)cc1)c1ccc(O)c(F)c1`, the z-score is -1.57.

For `Cc1ccc(NN2C(C(O)c3c(F)cccc3Cl)C=CC3C(=O)N(C4CCCCC4)C(=O)C32)cc1` (configuration not stated), the z-score was -0.933.

Consider `COc1ccc([Si](C)(C)[C@@H]2[C@@H](CC(=O)N(CCO)Cc3ccccc3)O[C@]3(C(=O)N(Cc4cccc(N5CCCCC5=O)c4)c4ccccc43)[C@H]2C)cc1`, for which the z-score is -0.952.

On to `NC(=O)[C@H]1[C@@H]2C(=O)O[C@@H](c3ccccc3)[C@@H](c3ccccc3)N2[C@@H](c2ccc(OCCO)cc2)[C@]12C(=O)Nc1ccc(C#CCCO)cc12`, for which the z-score is -0.311.

For the compound `COc1cc(C(O)C2C=CC3C(=O)N(C)C(=O)C3N2Nc2ccccc2)cc(OC)c1OC` (configuration not stated), the z-score was -0.426.

Take `C#Cc1cc2ccccc2oc1=O`: the z-score was 0.534.

With `CC(=O)NCCCC[C@@H]1NC(=O)[C@@H]2C[C@H](C(=O)NCCCCCN)[C@H](c3cccc(OCCO)c3)N2C1=O`, the z-score was -1.02.

Consider `COc1ccc(CCNC(=O)[C@@]2(c3ccc([N+](=O)[O-])cc3)CC(=O)N(C3CCCCC3)[C@@H]2c2ccc(CO)cc2)cc1`, for which the z-score is 0.733.

For `NCCCCCNC(=O)[C@@H]1C[C@@H]2C(=O)N[C@@H](CCCCN)C(=O)N2[C@@H]1c1ccc(O)cc1`, the z-score is -0.148.

On to `NCCCCCNC(=O)[C@H]1C[C@H]2C(=O)N3CCC[C@H]3C(=O)N2[C@H]1c1cccc(OCCO)c1`, for which the z-score was 0.294.

As for `COCCOC(=O)N1C(=O)[C@@]2(c3cc(C#CCCO)ccc31)[C@H](c1ccc(OCCO)cc1)N1[C@H](c3ccccc3)[C@H](c3ccccc3)OC(=O)[C@H]1[C@@H]2C(=O)Nc1nc2ccccc2s1`, the z-score was 0.56.

On to `COC(=O)C1=CC(CCCO)=CC(c2cccs2)N(C)C=C1C(=O)OC` (configuration not stated), for which the z-score was 0.321.

For the compound `COCCOC(=O)N1C(=O)[C@@]2(c3cc(C#CC4(O)CCCCCC4)ccc31)[C@H](c1ccc(O)cc1)N1[C@H](c3ccccc3)[C@H](c3ccccc3)OC(=O)[C@H]1[C@@H]2C(=O)N1CCN(c2ncccn2)CC1`, the z-score is -0.127.

Regarding `COc1ccc([Si](C)(C)[C@@H]2[C@@H](CCO)O[C@]3(C(=O)N(Cc4cccc(NC(=O)[C@H](C)O)c4)c4ccccc43)[C@H]2C)cc1`, the z-score is -1.07.

Consider `Cc1ccc(S[C@]2(C(=O)O)CC(=O)N(C3CCCCC3)[C@@H]2c2ccc(CO)cc2I)cc1`, for which the z-score was -0.64.

Regarding `O=C1C[C@]2(c3ccc([N+](=O)[O-])cc3)C(=O)N(C3CC3)c3cc(CO)ccc3[C@H]2N1CC12CC3CC(CC(C3)C1)C2`, the z-score was 0.332.

Turning to `COCCCNC(=O)[C@@]1(Sc2ccc(C)cc2)CC(=O)N(C2Cc3ccccc3C2)[C@@H]1c1ccc(CO)cc1`, the z-score was -1.03.

For `O=C1OCCC=C[C@H]2OC34C=CCN(c5ccc6ccccc6c5)C(=O)[C@H]3N(CCCO)C(=O)[C@@H]4C12` (some centres not stated), the z-score is -0.633.

On to `COC(=O)[C@@]1(Cc2ccc(F)cc2)[C@H]2c3cc(C(=O)N(C)C)n(CCc4ccc(OC)c(Br)c4)c3C[C@H]2CN1C(=O)c1ccccc1`, for which the z-score is 0.167.

On to `[N-]=[N+]=Nc1ccccc1C[C@@]1(C(N)=O)N=C(c2ccc(OCCCO)cc2)O[C@@H]1c1ccccc1N=[N+]=[N-]`, for which the z-score was -0.0225.

As to `O=C(NCc1ccc(F)cc1)[C@H]1C[C@H]2C(=O)NCC(=O)N2[C@H]1c1ccc(O)cc1`, the z-score is 0.3.

In the case of `C=CCNC(=O)[C@@H]1[C@H]2C(=O)O[C@H](c3ccccc3)[C@H](c3ccccc3)N2[C@H](c2ccccc2OCCO)[C@@]12C(=O)Nc1ccc(C#CCCO)cc12`, the z-score is -1.2.

`CCOC(=O)C[C@H]1[C@H](OC(=O)Cc2ccc3c(c2)OCO3)[C@@H](NC(=O)C2CCCCC2)c2cc(OCCCO)ccc2N1C(=O)c1ccccc1`: the z-score is -1.38.

Take `COc1ccc([Si](C)(C)[C@@H]2[C@@H](CCO)O[C@]3(C(=O)N(Cc4ccccc4)c4ccc(N5CCOC5=O)cc43)[C@H]2C)cc1`: the z-score is -1.37.

For the compound `C=C(/C(=C/C[C@H](OC(C)=O)c1ccc(CO)o1)c1cnc2ccccc2c1)C(C)C`, the z-score was -1.31.

For the compound `CCCCCCCCCCC(O)C1C=CC2C(=O)N(c3ccccc3)C(=O)C2N1Nc1ccc(C#N)cc1` (configuration not stated), the z-score was -0.209.
